Screening data deposited in PubChem BioAssay by National Center for Advancing Translational Sciences (NCATS).
Pol beta inh = blocks human DNA polymerase beta activity; Potency, µM (titrated, usually from 114 µM), without a hit: top-dose activity change, negative = inhibition, hits mostly inhibitors; actives 1.3% (n = 340,000); Pol beta primer extension/strand displacement, fluorescence kinetic; P06746; AID 485314; note: % is set by controls: 0 for no effect and ±100 for the full control effect
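Pol beta (10 nM) was preincubated with compound for 15 min at room temperature. The reaction was then started with 50 nM substrate and read immediately and after a further 10 min at room temperature.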
Pol iota inh = DNA polymerase iota (human) inhibition | Q9UNA4 | Pol iota fluorescent replication assay, 10 min | Potency, µM (top dose mostly 115 µM), without a hit: top-dose activity, negative = inhibition, actives largely listed as inhibitors | actives 1% (n = 390,000)
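Pol iota at 10 nM preincubated 15 min with compounds at room temperature; reaction started with fluorescent substrate, 50 nM final. Fluorescence read kinetically at 0 and 10 min; buffer-only wells as negative control.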
POLH inh = inhibitors of human DNA polymerase eta; Q9Y253; recombinant Pol eta, fluorescent DNA replication assay; Potency, µM (series often up to 114 µM), for the others: at the highest dose activity change, negative = inhibition, actives largely listed as inhibitors; actives 1.2% (n = 390,000); note: % is set by controls: 0 for no effect and ±100 for the full control effect
Target sequence (Q9Y253 whole entry, looked up): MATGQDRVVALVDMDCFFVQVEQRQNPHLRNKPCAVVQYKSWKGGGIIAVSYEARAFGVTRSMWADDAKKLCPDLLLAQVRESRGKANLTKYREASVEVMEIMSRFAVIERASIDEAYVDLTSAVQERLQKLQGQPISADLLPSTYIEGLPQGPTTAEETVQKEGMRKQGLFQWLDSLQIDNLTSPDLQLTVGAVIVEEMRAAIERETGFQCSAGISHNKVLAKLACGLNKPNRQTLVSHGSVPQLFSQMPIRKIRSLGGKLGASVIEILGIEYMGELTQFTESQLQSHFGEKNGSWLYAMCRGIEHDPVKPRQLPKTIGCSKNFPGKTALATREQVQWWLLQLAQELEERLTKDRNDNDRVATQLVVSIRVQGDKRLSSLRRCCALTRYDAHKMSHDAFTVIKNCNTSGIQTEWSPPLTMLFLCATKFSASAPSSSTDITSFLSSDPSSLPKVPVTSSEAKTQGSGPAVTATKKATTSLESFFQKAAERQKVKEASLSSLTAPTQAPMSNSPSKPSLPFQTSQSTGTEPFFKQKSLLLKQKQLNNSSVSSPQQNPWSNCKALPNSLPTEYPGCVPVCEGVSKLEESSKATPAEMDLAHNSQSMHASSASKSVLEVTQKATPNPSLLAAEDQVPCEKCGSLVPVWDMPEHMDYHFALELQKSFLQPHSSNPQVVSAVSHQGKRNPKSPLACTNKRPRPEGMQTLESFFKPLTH
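Pol eta at 10 nM preincubated with compounds 15 min at room temperature; reaction started with fluorescent substrate (50 nM final) and read kinetically at 0 and 10 min.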
WRN helicase inh = WRN helicase (human) inhibition | actives 0.46% (n = 360,000) | WRN helicase unwinding, fluorescent forked duplex, kinetic | Potency, µM (titrated, usually from 114 µM), inactives show at the top dose activity change, negative = inhibition, hits mostly inhibitors; note: % is set by controls: 0 for no effect and ±100 for the full control effect; nearly all actives have a fitted effect of over 55% in size
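Kinetic red-fluorescence monitoring (525/598 nm) tracks WRN helicase activity after 100 nM fluorophore-quencher forked duplex and 2 mM ATP are added to 20 nM enzyme pretreated 15 min at room temperature with compound.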
POLK inh = DNA polymerase kappa (human) inhibition; actives 0.53% (n = 400,000); Potency, µM (series often up to 107 µM), without a hit: at the highest dose activity, negative = inhibition, most hits filed as inhibitors; purified Pol kappa, fluorescent DNA synthesis assay, 10 min; AID 588579; Q9UBT6; note: % is set by controls: 0 for no effect and ±100 for the full control effect
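Enzyme at 10 nM met test compounds for 15 min at room temperature. Substrate addition (50 nM final) began the reaction, which was monitored by fluorescence at 0 and 10 min.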
FEN1 inhibitor = blocks human flap endonuclease 1; actives 0.35% (n = 390,000); Potency, µM (highest dose often 114 µM), without a hit: at the top dose activity change, negative = inhibition, hits mostly inhibitors; P39748; Recombinant FEN1 flap cleavage, fluorescence, 15 min; AID 588795; note: % is set by controls: 0 for no effect and ±100 for the full control effect; nearly all actives have a fitted effect of over 65% in size
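Enzyme 10 nM, 15 min RT preincubation with compound; start with substrate 50 nM final; reads at 0 and 15 min; qHTS titration, four-parameter Hill fit.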
* marks the source's active call; other numbers are inactive results; ? = inconclusive; / = no result shown; ! = repeats disagree; [ ] = remark or other dose. The list is not random: actives were taken first. Their share in the collection is about 2.4%. Calls come from the whole dose curve; as a rule, active = well fitted curve in the direction sought with a large enough effect; inconclusive = small, poorly fitted or top-dose-only effect, or another doubt; inactive = no such curve, though single readings can be large; an effect the other way counts as inactive or inconclusive. Potency is the fitted concentration of half-maximal effect.

SMILES	Pol beta inh	Pol iota inh	POLH inh	WRN helicase inh	POLK inh	FEN1 inhibitor
CC1Cc2ccccc2N1C(=O)COC(=O)c1ccc(O)cc1 (centres undefined)	4.9%	10.8%	-8.3%	7.4%	14.8%	-4.7%
COc1ccc(-c2csc(NC(=O)CSc3n[nH]c(N)n3)n2)cc1	15.8%	168.0%	-6.8%	-9.2%	-4.9%	-10.9%
COc1cc(C2CC(=O)Nc3c2c(=O)n(C)c2ncnn32)cc(OC)c1OC (centres undefined)	-12.1%	50.1µM*	-3.6%	/	-7.1%	4.5%
COc1cccc(OCc2cc(=O)n3c(-c4ccccc4)csc3n2)c1	20µM*	-28.9%	-22.1%	/	-23.9%	-3.3%
Cc1ccc(NC(=O)Nc2ccc3c(c2)N(C)C(=O)CS3)nc1	?	89.1µM*	-28.6%	-17.3%[57.1 µM]	-2.1%	3.0%
COC(=O)c1ccc(NCc2c(O)ccc(O)c2Br)cc1Cl	/	21.2%	-10.2%	50.1µM*	-3.9%	-20.1%
CCS(=O)(=O)N1CCN(Cc2ccccc2OC)CC1	-3.7%	7.8%	-2.5%	-5.6%[57.1 µM]	-14.0%	0.1%
O=C(c1ccc(-c2cccc([N+](=O)[O-])c2)o1)N1CCN(c2ccc([N+](=O)[O-])cc2)CC1	/	21.2%	-3.7%	-7.2%	-7.1%	-11.3%
COc1cccc(-c2[nH]nc3c2C(c2ccoc2)C(C#N)=C(N)O3)c1 (centres undefined)	35.5µM*	?	?	?	-15.6%	1.1%
O=[N+]([O-])c1cc2c(cc1CN1CCN(CCOCCO)CC1)OCO2	19.3%	7.94µM*	-1.9%	-1.6%[11.6 µM]	?	?
NS(=O)(=O)Nc1ccccc1Br	/	7.5%	/	/	6.3%	16.0%
Cc1cc(C)c2oc(-c3cc(NC(=O)Cc4ccccc4)ccc3Cl)nc2c1	16.6%	7.4%	-8.3%	/	-12.7%	-7.9%
CCC1=Nc2cc(C(=O)NCCc3ccccc3)ccc2Sc2ccc(Cl)cc21	2.5%	11.4%	-13.0%	/	9.9%	6.4%
CC(=O)c1ccc(N2C(=O)N(Cc3ccccc3C#N)c3ccccc3S2(=O)=O)cc1	-25.4%	-10.0%	-4.7%	/	-3.0%[60.1 µM]	5.8%
O=C(COc1ccc(Cl)cc1Cl)NC(=S)Nc1ccccc1C(=O)O	-1.0%	/	/	/	/	/
O=C(NCc1cccnc1)c1ccc(-c2cc3ccccc3oc2=O)cc1	?	79.4µM*	-6.7%	1.8%[11.6 µM]	-19.5%	3.6%
COc1cccc(C(c2c(C)[nH]n(-c3ccccc3)c2=O)c2c(C)[nH]n(-c3ccccc3)c2=O)c1O	26.3%	1µM*	9.4%	-9.6%[11.6 µM]	-18.8%	-25.8%
O=C(O)Cc1ccc(NC(=O)c2ccc3c(c2)C(=O)N(Cc2ccccc2)C3=O)cc1	/	/	-12.2%	-7.9%	/	/
c1ccc(-c2nn3c(Cn4nnc5ccccc54)nnc3s2)nc1	17.8µM*	?	79.4µM*	-22.4%	?	-22.0%
COc1ccc(Br)cc1/C=N/NC(=O)c1cccnc1	23.7%	-24.2%	19.1%	-32.1%	-7.7%	12.1%
CCC(CC)c1nn2c(=O)cc(COc3ccc(NC(=O)c4ccc(Cl)cc4)cc3)nc2s1	5.6%	43.6%	-15.7%	/	-0.6%	-3.5%
COc1cc2nc(N3CCCN(C)CC3)nc(N3CCN(C)CC3)c2cc1OC	/	?	/	/	-23.0%	-4.2%
CCCCn1c(SCc2ccccc2C)nc2ccsc2c1=O	-2.6%	1.2%	-18.0%	/	-3.9%[60.1 µM]	-14.7%
Oc1cccc(C=NCc2ccccc2)c1O	3.55µM*	7.94µM*	?	39.8µM*	14.1µM*	?
Cc1ccc(C(=O)N2CCN(c3ccc([N+](=O)[O-])cc3)CC2)o1	89.1µM*	5.6%	-19.7%	5.2%	-4.3%	9.9%
SMILES	Pol beta inh	Pol iota inh	POLH inh	WRN helicase inh	POLK inh	FEN1 inhibitor
CC(OC(=O)c1ccccn1)C(=O)Nc1ccc2c(c1)OCCO2 (centres undefined)	/	11.3%	-2.3%	4.3%	5.8%	-9.0%
COc1cc2c(O)cc(C(=O)O)c(-c3cc(OC)c(OC)c(OC)c3)c2cc1OC	/	?	89.1µM*	-2.3%[11.6 µM]	8.4%	-3.5%
CCCC1=Nc2cc(C(=O)NCc3ccc(OC)cc3)ccc2Sc2ccc(C)cc21	6.7%	31.7%	-14.7%	/	7.7%	-25.7%
COc1ccc2c(c1)c1c(c(=O)n(-c3ccc(C)cc3)c(=O)n1CC(=O)NCc1ccc(C)cc1)n2C	10.8%	44.3%	-11.8%	/	6.0%	5.5%
COc1ccc(/C=C/C(=O)NC(=S)Nc2ccc(S(=O)(=O)Nc3cc(C)on3)cc2)cc1	-15.1%	?	?	-32.3%	-5.5%	4.4%
Cc1ccccc1/C=N/n1c(-c2cc(-c3ccccc3)n[nH]2)n[nH]c1=S	?	3.2%	-2.1%	-24.9%	-0.3%	3.4%
COc1ccccc1CNC(=O)c1sc2nc3n(c(=O)c2c1C)CCC3	-21.9%	25.4%	-7.1%	/	10.4%	8.2%
Cc1sc2nc(CN3CCCC3)nc(NCc3ccncc3)c2c1C	-1.8%	8.5%	-14.4%	-6.6%	2.5%	4.8%
CCCCCC(=O)Nc1cccc(C2=NOC3(C2)C[C@H](C(N)=O)N(C(=O)c2ccccc2)C3)c1 (some centres undefined)	1.6%	?	-7.4%	-4.2%	-15.1%	11.1%
O=[N+]([O-])c1ccc(-c2ccc(/C=N/c3c(-c4ccco4)nc4ccccn34)o2)c(Cl)c1	-11.6%	/	/	/	/	/
COc1ccccc1-c1nnc2sc(COc3ccc(Cl)cc3Cl)nn12	56.2µM*	-15.2%	-10.0%	-10.3%	-24.7%	-23.7%
COc1ccccc1NC(=O)CCn1cnc2ccccc2c1=O	?	89.1µM*	/	/	-4.9%[60.1 µM]	6.5%
Cn1c(CCNC(=O)C(C)(C)C)nc2ccccc21	43.1%	11.9%	25.1µM*	1.5%	-4.8%	4.7%
COCCN(CCOC)C(=O)c1cc2c(=O)n3ccccc3nc2n1C	10µM*	?	-13.7%	/	-22.3%	-13.0%
CC(C)Oc1ccc(CNC(=O)CCCN2C(=O)c3cccnc3Oc3ccc(Cl)cc32)cc1	-12.8%	30.9%	-19.1%	/	-4.4%	8.2%
Cc1ccn2c(=O)nc(SCC(=O)NCc3ccccc3)nc2c1	/	44.7µM*	22.4µM*	?	-33.2%	3.5%
CCC(CO)[n+]1c(C)cc(/C=C2\Sc3ccccc3N2Cc2ccccc2)cc1C (centres undefined)	?	38.2%	?	?	-40.4%	50.1µM*
CCOc1cc(/C=N/Nc2nnc(C)n2N)ccc1O	-24.0%	8.91µM*	-5.3%	17.3%	-17.7%	-21.1%
CCc1cc2cc3c(cc2nc1SCC(=O)Nc1nccs1)OCO3	0.4%	70.8µM*	8.3%	-9.4%	-1.6%	-10.4%
CC(C)CCN(Cc1ccco1)C(=O)c1cc2c(Cl)nc3ccccc3c2s1	3.3%	40.1%	-25.0%	/	-3.7%	0.0%
